{"source": "PubChem BioAssay (NCATS)", "note": "Records with an inconclusive call do not appear. Entries that show only a call come without a potency. The source made the active and inactive calls. Calls follow the shape of the dose curve; as a rule, active = well fitted cell-killing curve with a large enough effect; inconclusive = small, poorly fitted or top-dose-only effect; inactive = flat fitted curve, though single readings scatter. Potency is read from the fitted curve at half-maximal effect."}
{"test": "qHTS of pediatric cancer cell lines to identify multiple opportunities for drug repurposing: Primary screen for Rh18 cells (AID 1347102); also: nearly all actives have a fitted effect of over 65% in size", "conditions": "Rh18 rhabdomyosarcoma viability, CellTiter-Glo luminescence, 48 h; series mostly up to 46 µM", "from_the_text": "Drug repurposing or repositioning has been offered as a strategy for drug development in oncology programs. This approach has special potential for childhood cancers and other rare or orphan diseases, where the expected return on new drug development has been a disincentive to pharmaceuticals.\nIn this project we exploit the poly-pharmacology of drugs to discover new indications via phenotypic screening of a panel of 19 well-characterized cell lines derived from solid tumors seen in children and adolescents. The goal is to identify approved drugs with previously unrecognized anticancer properties that has the potential to reveal new mechanisms and biological processes involved in carcinogenesis or drug resistance. We employed a titration-based paradigm (quantitative high-throughput screening or qHTS), where all compounds were tested at multiple concentrations for their effect on cell viability. Concentration-response curves (CRCs) were derived directly from the primary screen, and both potency and efficacy values were used to identify compounds with robust bioactivity profiles. We screened the NIH Chemical Genomics Center (NCGC) Pharmaceutical Collection (NPC) and Mechanism Interrogation Plate (MIPE) small molecule collections of approved and investigational compounds against these cell lines; and measured metabolically active cells after 48 hours of compound treatment as a proxy for cell viability.\nAssay Submitter: Nathalia J. Martinez, National Center for Advancing Translational Sciences, National Institutes of Health, Rockville, MD, USA; email: natalia.martinez@nih.gov\n[1] Shen, M et al. Quantitative high-throughput phenotypic screening of pediatric cancer cell lines identifies multiple opportunities for drug repurposing. Oncotarget 2017 Dec 19;9(4):4758-4772. PMID 29435139.\nThe cells were obtained from University of North Carolina (UNC), Pediatric Preclinical Testing Program (PPT), and Coriell Institute (CI).\nqHTS cell viability assay:\nCells were assayed in growth media at a density of 500-1,000 cells/well. Five microliters of cells were dispensed into 1,536-well, white, solid-bottom, TC-treated plates (Greiner Bio One) using a multidrop dispenser and incubated at 37 degrees C, 5% CO2, under a humidified atmosphere for 5 hours. Twenty-three nanoliters of compounds and controls (neutral control DMSO or positive control bortezomib at final concentration of 2.3 µM) were subsequently transferred by Kalypsys pintool. For primary screens, the MIPE collection was tested at 11-point dilutions (final concentrations range from 0.78 nM to 46 µM) and the NPC collection at 8-point dilutions (final concentrations range from 0.59 nM to 46 µM). Compounds tested in follow-up screens were assayed at 11-point dilutions. Cells were incubated for 48 hours, followed by addition of 3 µL of CellTiter-Glo (Promega). After a 15 min incubation at room temperature, samples were analyzed for luminescence intensity using a ViewLux High-throughput CCD imager equipped with clear filters."}
{"smiles": "CC(C)(C)NCC(O)c1ccc(O)c(CO)c1", "note": "(stereo not given)", "Potency": "inactive"}
{"smiles": "Cc1n[nH]c(C)c1Cc1sc2c(c1C(=O)N1C[C@H](O)CO1)c(=O)n(C)c(=O)n2CC(C)C", "Potency": "inactive"}
{"smiles": "CNCc1ccc(-c2[nH]c3cc(F)cc4c3c2CCNC4=O)cc1", "Potency": "inactive"}
{"smiles": "c1ccc(-c2nn3c(c2-c2ccnc4cc(OCCN5CCOCC5)ccc24)CCC3)nc1", "Potency": "inactive"}
{"smiles": "CC1(C)Cc2c(-c3ccccc3)c(-c3ccc(Cl)cc3)c(CC(=O)O)n2C1", "Potency": "inactive"}
{"smiles": "C[C@H](NC(=O)Cc1cc(F)cc(F)c1)C(=O)N[C@@H]1C(=O)N(C)c2ccccc2-c2ccccc21", "Potency": "inactive"}
{"smiles": "CS(=O)(=O)Oc1ccc2c(NC(N)=O)c(C(=O)c3ccc(Cl)cc3Cl)oc2c1", "Potency": "2.35 µM (active)"}
{"smiles": "CN(C)c1ccc(C2Nc3ccc4ccccc4c3C3=C2C(=O)CC(C)(C)C3)cc1Br", "note": "(stereo not given)", "Potency": "inactive"}
{"smiles": "COc1ccc(-c2ccc3c(N4CCOC[C@H]4C)nc(N4CCOC[C@H]4C)nc3n2)cc1CO", "Potency": "0.132 µM (active)"}
{"smiles": "COc1cc2nccc(Oc3ccc(NC(=O)NC4CC4)c(Cl)c3)c2cc1C(N)=O", "Potency": "5.26 µM (active)"}
{"smiles": "C1COC(NC(C2CC2)C2CC2)=N1", "Potency": "inactive"}
{"smiles": "Cc1c(CCOc2ccc(C(=O)O)cc2)c2cc(Cl)ccc2n1C(c1ccccc1)c1ccccc1", "Potency": "inactive"}
{"smiles": "CC[C@@H](C)[C@H](NC(=O)[C@H](CC1CCCCC1)NC(=O)c1ccno1)C(=O)N1CCC2(CCc3ccccc32)CC1", "Potency": "inactive"}
{"smiles": "O=c1[nH]c(-c2ccc(C(F)(F)F)cc2)nc2c1CSCC2", "Potency": "inactive"}
{"smiles": "NNCCc1ccccc1", "Potency": "inactive"}
{"smiles": "N[C@@H]1CONC1=O", "Potency": "inactive"}
{"smiles": "CCCc1nn(C)c2c(=O)[nH]c(-c3cc(S(=O)(=O)N4CCN(C)CC4)ccc3OCC)nc12", "Potency": "inactive"}
{"smiles": "COc1ccc(CC2=NN3C([C@@H](CCc4ccccc4)[C@@H](C)O)=NC(C)C3C(=O)N2)cc1OC", "note": "(stereo not given in full)", "Potency": "inactive"}
{"smiles": "Cc1ccc(-n2nc(C(C)(C)C)cc2NC(=O)Nc2ccc(OCCN3CCOCC3)c3ccccc23)cc1", "Potency": "inactive"}
{"smiles": "Cc1c(C)c2c(c(C)c1O)CCC(C)(COc1ccc(CC3SC(=O)NC3=O)cc1)O2", "note": "(stereo not given)", "Potency": "inactive"}
{"smiles": "Cc1ccnc(NS(=O)(=O)c2ccc(NC(=O)Nc3ccc(S(=O)(=O)Nc4nccc(C)n4)cc3)cc2)n1", "Potency": "inactive"}
{"smiles": "OC[C@H](Cc1ccccc1)Nc1nc(Oc2ccc3c(c2)CCC3)nc2c1ncn2Cc1ccc(-c2ccccc2)cc1", "Potency": "inactive"}
{"smiles": "CCOC(=O)N[C@@H]1CC[C@@H]2[C@@H](C1)C[C@H]1C(=O)O[C@H](C)[C@H]1[C@@H]2C=Cc1ccc(-c2cccc(F)c2)cn1", "Potency": "inactive"}
{"smiles": "CS(=O)(=O)c1ccc(C(=O)Nc2ccc(Cl)c(-c3ccccn3)c2)c(Cl)c1", "Potency": "inactive"}
{"smiles": "NCCc1ccc(O)c(O)c1", "Potency": "inactive"}
{"smiles": "c1ccc([C@H]2CN3CCSC3=N2)cc1", "Potency": "inactive"}
{"smiles": "Cc1cn[nH]c1", "Potency": "inactive"}
{"smiles": "Oc1cccc(-c2nc(N3CCOCC3)c3oc4ncccc4c3n2)c1", "Potency": "0.303 µM (active)"}
{"smiles": "Cn1c(=O)c(F)c(Nc2ccc(I)cc2F)c2c(=O)n(C[C@@H](O)CO)cnc21", "Potency": "20.9 µM (active)"}
{"smiles": "OC(CCN1CCCCC1)(c1ccccc1)C1CC2C=CC1C2", "note": "(stereo not given)", "Potency": "inactive"}
{"smiles": "CCc1ccc(CCOc2ccc(CC3SC(=O)NC3=O)cc2)nc1", "note": "(stereo not given)", "Potency": "inactive"}
{"smiles": "CCCc1nc2c(C)cc(-c3nc4ccccc4n3C)cc2n1Cc1ccc(-c2ccccc2C(=O)O)cc1", "Potency": "inactive"}
{"smiles": "CC(C)NCC(O)COc1ccc(COCCOC(C)C)cc1", "note": "(stereo not given)", "Potency": "inactive"}
{"smiles": "NC(=O)c1ccc(-c2nc(-c3ccc4c(c3)OCCO4)c(-c3ccccn3)[nH]2)cc1", "Potency": "inactive"}
{"smiles": "CCC(C)N(C)C(=O)c1cc2ccccc2c(-c2ccccc2Cl)n1", "note": "(stereo not given)", "Potency": "inactive"}
{"smiles": "O=C1CCCC2=C1C(c1[nH]ncc1Cl)N=C(Nc1nc3ccccc3o1)N2", "note": "(stereo not given)", "Potency": "inactive"}
{"smiles": "CCn1c(-c2nonc2N)nc2cnc(Oc3cccc(NC(=O)c4ccc(OCCN5CCOCC5)cc4)c3)cc21", "Potency": "inactive"}
{"smiles": "O=C(C1CC1)N1CC[C@@H](Cn2c(-c3ccc(-c4ccc5occc5c4)cc3)nc3cnccc32)C1", "Potency": "inactive"}
{"smiles": "C#Cc1cccc(Nc2ncnc3cc(OCCOC)c(OCCOC)cc23)c1", "Potency": "18.7 µM (active)"}
{"smiles": "Cc1csc(NC(=O)c2sc3nc4c(c(C(F)(F)F)c3c2N)CCC4)n1", "Potency": "inactive"}
